MCF10A rerep: inducers of DNA re-replication in MCF 10A breast cells; MCF 10A DNA re-replication, Hoechst nuclear intensity, 48 h; Potency, µM (titrated, usually from 46.1 µM), for inactives: top-dose activity, positive = re-replication, usual class: activators; 350,000 tested, 2.9% active; further: potency means the concentration at half of the fitted maximal effect; % of control where 0% means no effect; nearly all actives have a fitted effect of over 50% in size
Giardia killer: Giardia lamblia killing; Giardia lamblia trophozoite viability; activity change, % at 7.66 µM, hits read low; 340,000 tested, 0.15% active; AID 540267; in the data active means activity change below about -80%; inconclusive means between about -30% and that limit;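 further: parasites exposed to compound for two days anaerobically before the ATP read; on the % scale 0 is the no-effect control and ±100 the full control effect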
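ATP-content bioluminescence gauges trophozoite survival. Cells (100/well) receive compound and incubate anaerobically for 48 hrs at 37 deg C; detection reagent follows for 15-30 min at room temperature.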
IL1B secr inh: inhibitors of inflammasome signaling (IL-1 beta secretion); THP-1 LPS/ATP IL-1B secretion, AlphaLISA, 16 h; active compounds read low; activity change, % at 57.5 µM; 360,000 tested, 4.7% active; in the data active means activity change below about -50%; inconclusive means mostly about -30% to -49%; further: on the % scale 0 is the no-effect control and ±100 the full control effect
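Secreted IL-1B measured by AlphaLISA bead assay after 16 h compound exposure of THP-1 cells; compounds (final up to 57.5 uM) added 1 h before LPS (250 ng/mL) and ATP (1.25 mM) stimulation; lower signal means less secretion.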
Vif-A3F inh: Vif-A3F binding inhibition. Potency, µM (series often up to 46.1 µM), for the others: at the top dose activity, negative = active. HeLa A3F-eYFP + Vif (tagged APOBEC3F with the HIV-1 protein that degrades it), YFP fluorescence increase. 390,000 tested, 0.2% active. AID 602313; further: potency means the concentration at half of the fitted maximal effect; % of control where 0% means no effect; nearly all actives have a fitted effect of over 65% in size
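HeLa cells stably expressing A3F-eYFP plus Vif, plated and incubated overnight at 37 deg C, then exposed to compounds overnight at 37 deg C. Blocked degradation read as raised yellow fluorescence (Ex 488/Em 500-530).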
Vif-APOBEC3G blk: blocks the Vif interaction with human APOBEC3G; Q9HC16; HeLa A3G-eYFP + Vif (tagged APOBEC3G with the HIV-1 protein that degrades it), YFP fluorescence, overnight; Potency, µM (titrated, usually from 46.1 µM), for the others: at the top dose activity, negative = active, most hits filed as inhibitors; 410,000 tested, 0.076% active; AID 602310; further: potency means the concentration at half of the fitted maximal effect; on the % scale 0 is the no-effect control and ±100 the full control effect; nearly all actives have a fitted effect of over 60% in size
Target sequence (Q9HC16 whole entry, looked up): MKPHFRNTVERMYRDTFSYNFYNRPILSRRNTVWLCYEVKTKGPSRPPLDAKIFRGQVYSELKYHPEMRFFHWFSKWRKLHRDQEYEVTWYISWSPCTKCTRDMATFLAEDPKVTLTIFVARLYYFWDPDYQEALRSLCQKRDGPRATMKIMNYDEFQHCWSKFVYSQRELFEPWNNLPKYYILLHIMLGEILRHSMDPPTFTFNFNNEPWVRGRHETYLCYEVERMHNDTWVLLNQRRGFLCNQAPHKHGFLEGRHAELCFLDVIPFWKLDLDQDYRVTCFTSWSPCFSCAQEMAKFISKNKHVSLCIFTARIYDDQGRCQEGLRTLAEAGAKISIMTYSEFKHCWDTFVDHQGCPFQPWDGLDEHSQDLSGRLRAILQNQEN
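HeLa cells stably expressing Vif and C-terminally eYFP-tagged A3G, seeded overnight at 37 deg C, then exposed to compound by pintool overnight at 37 deg C. Rise in yellow fluorescence (Ex 488/Em 500-530, Acumen) marks blocked Vif-driven A3G degradation.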
SW480 rereplic: induces DNA re-replication in SW480 colon adenocarcinoma cells; AID 624297; 340,000 tested, 1.8% active; SW480 DNA re-replication, Hoechst DNA content imaging, 48 h; Potency, µM (doses to about 46.1 µM), without a hit: at the highest dose re-replication activation, most hits filed as activators; further: potency means the concentration at half of the fitted maximal effect; % of control where 0% means no effect; nearly all actives have a fitted effect of over 55% in size
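First, 250 cells per well were seeded. Next, compound or vehicle (23 nL) was pinned in, plates sat 48 hr at 37 C. Finally Hoechst was added for 40 min before fluorescence scanning.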
Starred values were filed as active, the others as inactive; ? = inconclusive; / = not tested or not shown; [ ] = another dose, or the depositor's remark. An excerpt weighted towards active compounds, which were near 6.9% of everything screened. Unless noted, the call rests on the fitted dose curve; in most records, active means well fitted curve in the direction sought with a large enough effect; inconclusive means small, poorly fitted or top-dose-only effect, or another doubt; inactive means no such curve, though single readings can be large; an effect the other way counts as inactive or inconclusive.

SMILES	MCF10A rerep	Giardia killer	IL1B secr inh	Vif-A3F inh	Vif-APOBEC3G blk	SW480 rereplic
COc1ccc(N2CC3=C(C2=O)C(c2ccc(Br)cc2)NC(=O)N3C)cc1 (stereo not given)	/	/	/	5%	-8%	/
Cc1cc(-n2c(SCC(=O)NCCC3=CCCCC3)nc3n[nH]c(C)c3c2=N)ccc1Cl	21µM*	-13	14	-5%	-15%	26%
O=c1oc2ccccc2c(N2CCCC2)c1[N+](=O)[O-]	6%	-2	-4	-1%	2%	-24%
COc1ccc(NCc2cc3cc4c(cc3n(CC(=O)Nc3cc(C)ccc3C)c2=O)OCCO4)cc1	/	/	/	13µM*	?	/
O=C(Nc1ccc(Br)cn1)c1cnn2c1NC(=C1CC1)C=C2C(F)F	/	/	/	/	0%	/
CCCCCCn1c(=O)n2n(c1=O)C[C@]1(OC(=O)NCc3ccccc3)CN(S(=O)(=O)c3ccc(C)cc3)C[C@]1(O)C2	/	/	-24	-15%	0%	/
CCCn1c(=N)c(S(=O)(=O)c2ccccc2)cc2c(=O)n3ccccc3nc21	18µM*	5	-22	?	-7%	1%
Cc1ccc(C(=O)Nc2ccc(C(=O)N/N=C/c3c[nH]c4ccccc34)cc2)cc1	?	0	-16	1%	-7%	17%
COc1cccc(N2CCN(C(=O)CCc3c(C)nc4c(c3C)c(=O)n(C)c(=O)n4C)CC2)c1	/	/	/	4%	2%	/
CCN(CC)c1ccc2c(Cl)c(Br)c(=O)oc2c1	?	-6	-100*	?	?	?
CCn1c(NCc2c[nH]c3ccccc23)nc2ccccc21	3%	-2	?	-2%	-1%	-4%[9.22 µM]
O=C(COc1ccc(Br)cc1CO)Nc1ccc(F)cc1	-1%	-6	-12	0%	5%	0%[9.22 µM]
CN(C)C(=O)/C(C#N)=C\c1cc(Br)c(Sc2ccc(Cl)cc2)o1	4%	-11	-94*	6%	-13%	2%
COc1cccc(N2C(=O)CSC23C(=O)N(CC(=O)NCc2ccc(C)cc2)c2ccccc23)c1 (stereo not given)	/	/	/	5%	-3%	/
Cc1ccc(S(=O)(=O)CCSC(=N)N)cc1	18µM*	-2	-115*	2%	-1%	6.5µM*
C[C@]12CCC(=O)C=C1CCC1C2CC[C@@]2(C)C1CCC21OCCO1 (stereo not given in full)	21µM*	-2	-5	1%	-1%	21%
Oc1ccc(Br)cc1C1C=C(c2ccc3c(c2)OCO3)NC(c2ccc(F)c(Br)c2)N1 (stereo not given)	/	-14	/	/	-14%	/
C#CC[N+](C)(C)CCCCCCCCCCCC	26µM*	8	-88*	-1%	-11%	12µM*
Cc1noc(-c2ccc(N3CCCCC3)c([N+](=O)[O-])c2)n1	/	/	/	-2%	3%	/
Cc1ccc(NC(=O)Cn2c(=O)n(CCc3ccccc3)c(=O)c3c4c(sc32)CCCC4)c(C)c1	/	/	/	-1%	0%	/
CCCn1c(CC)nc([N+](=O)[O-])c1Sc1ccc(C)cc1	24%	-13	-68*	3%	-8%	0%
CCC(c1ccc(O)cc1)C(CC)c1ccc(O)cc1 (stereo not given)	?	3	11	-19%	-24%	?
C#CCN(C[C@@H]1[C@@H](OC(=O)NCc2ccc(OC)c(OC)c2)[C@@H](OC(=O)NCc2ccc(OC)c(OC)c2)Cn2c(=O)n(CCCCCC)c(=O)n21)S(=O)(=O)c1ccc(C)cc1	/	/	-3	-1%	-7%	/
CCCCC(=O)NC(c1ccccc1)c1ccc2cccnc2c1O (stereo not given)	?	4	137	14%	-27%	0.52µM*
Cc1nnc(SCC(=O)NCc2ccc(N(C)C)cc2)c2nn(-c3ccccc3)c(C)c12	/	/	/	-1%	-5%	/
SMILES	MCF10A rerep	Giardia killer	IL1B secr inh	Vif-A3F inh	Vif-APOBEC3G blk	SW480 rereplic
CCC1CCC/C1=N\NC(=O)c1cc(C)[nH]n1 (stereo not given)	2.9µM*	7	9	0%	1%	16µM*
CNc1ccc2ncc(-c3ccc(OC)c(OC)c3)n2n1	/	/	-66*	/	1%	/
CCCCC(=O)Nc1ccc(C)c(S(=O)(=O)N2CCCCCC2)c1	?	1	-64*	-16%	1%	6%
Cc1cc(C)cc(NC(=O)C2CCCN(C(=O)c3cnn(-c4ccccc4)c3-n3cccc3)C2)c1 (stereo not given)	/	/	/	-8%	-9%	/
OCCN1CCOCCOc2ccccc2OCCOCC1	1%	3	48	2%	1%	-3%
O=C1C(Nc2ccccc2)=C(NS(=O)(=O)c2ccccc2)C(=O)c2ccccc21	-2%	-12	-9	3%	0%	-1%
CC(=O)Nc1ccccc1NS(=O)(=O)c1ccccc1NO	/	2	/	/	1%	/
O=C(CCS(=O)(=O)c1ccccc1)Nc1nnc(C(F)(F)F)s1	23µM*	4	3	9%	?	13µM*
C=CCNC(=O)/C(C#N)=C/c1c(C)nn(-c2ccc(Cl)cc2)c1Cl	?	5	-57*	-3%	1%	?
CC(=O)Nc1ccc(C2CC(c3ccc(Cl)cc3)=NN2c2ccccc2)cc1 (stereo not given)	169%	-2	-19	-2%	-3%	1.5µM*
COCCN1C=C(C(=O)OC)C(c2ccccc2C(F)(F)F)C(C(=O)OC)=C1	16µM*	-3	-6	-11%	-2%	18µM*
CCN(CC)CCOc1ccc(-c2nc3cc(Cl)ccc3s2)cc1	24µM*	/	/	/	/	19µM*
O=Cc1cc(Cl)ccc1OCCN1CCC(Cc2ccccc2)CC1	?	-5	-93*	1%	0%	-1%
Cn1c(=O)c2cc(C(=O)NCCCN3CCN(c4cccc(Cl)c4)CC3)sc2c2ccccc21	/	/	/	1%	-1%	/
CCCc1cc(-n2ccnc2C)n2c(nc3ccccc32)c1C#N	20%	1	9	0%	1%	?
CC1(C(=O)NS(=O)(=O)C2CC2)CCCN(C(=O)c2cccc(OC(F)(F)F)c2)C1 (stereo not given)	/	/	-64*	/	-2%	/
CC(C)c1cnc2c(c1SCC(=O)Nc1cccc([N+](=O)[O-])c1)c(=O)n(C)c(=O)n2C	/	/	/	-6%	-8%	/
CCN(CC)c1ccc2c(C)c(-c3ccc(N)cc3)c(=O)oc2c1	3.7µM*	-5	?	1%	-6%	8.2µM*
Cc1ccc(C)c(C(C)NC(=S)NCc2ccc(F)cc2)c1 (stereo not given)	20%	10	40	11µM*	-1%	?
CCC(C)NC(=O)CSc1nc2cc3c(cc2c(=O)n1Cc1ccc(C(=O)NCCc2ccc(OC)c(OC)c2)cc1)OCO3 (stereo not given)	/	-8	/	/	-4%	/
COc1ccc(S(=O)(=O)N2CCN(c3nc(-c4ccccc4)nc4ccccc34)CC2)cc1	/	-23	/	/	2%	/

Screening data as filed in PubChem.
